We go through 5 compounds from PubChem BioAssay.

Assay [1] in a line: compounds binding Alexa647 anti-His antibody – biochemical, small-molecule microarray, 635 nm fluorescence, artefact control for SMM control protein annotation, primary screen (AID 1128).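 Also: score merges feature fluorescence with signal-to-noise for each printed compound spot.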 Particulars: higher = more signal.
The subject of assay [2] is Human papillomavirus type 1a E7 protein (residues 1-88). Description: HPV1a E7 small-molecule binders, primary screen, biochemical, small-molecule microarray, residues 1-88, 635 nm (AID 1129). Particulars: small-molecule microarray binding, fluorescence 635 nm; higher = more signal.
Assay [3] deals with Focal adhesion kinase 1 (Homo sapiens) (UniProt Q05397). Description: PTK2 protein binding on printed compound slides – biochemical, small-molecule microarray, 635/667 nm fluorescence, BSA, DTT, primary screen (AID 1130).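 Also: composite of spot emission at 667 nm and signal to noise over triplicate slides.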 The note with it: 635 nm fluorescence, higher = more signal.
Assay [4] concerns Fibrinogen (Alexa647-labelled). Description: Alexa647-fibrinogen binding to printed small molecules – biochemical, small-molecule microarray, 635/667 nm fluorescence, artefact control for SMM control-protein annotation, profiling panel (AID 1131).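 Also: z-score merges 667 nm fluorescence with per-spot signal-to-noise over triplicate slides.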 The note with it: fibrinogen-A647 binding fluorescence, higher = more signal.
The target of assay [5] is Follistatin (Homo sapiens) (UniProt P19883). Description: FST protein binding to printed compounds – biochemical, small-molecule microarray, 635/667 nm fluorescence, primary screen (AID 1132). Particulars: 635 nm fluorescence, higher = more signal.
Assay [6] has as its target Fibroblast growth factor 2 (Homo sapiens) (UniProt P09038). Description: basic fibroblast growth factor binding to printed compounds – biochemical, small-molecule microarray, 635/667 nm fluorescence, primary screen (AID 1133). Particulars: FGF2, fluorescence 635/667, higher = more signal.
Assay [7] in a line: JC-1 mitochondrial potential readout, lung cancer cells – cell-based, A549, JC-1 fluorescence, basal, 24 h, 100 nL, profiling panel (AID 1138).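 Also: A549 lung adenocarcinoma cells under basal conditions with no added stimulus; test concentration not given here.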 The note with it: higher = more signal.
The next assay concerns Lefty1. Description: Lefty1 protein binding to printed compounds – biochemical, small-molecule microarray, 635/667 nm fluorescence, primary screen (AID 1139). The note with it: fluorescence 635/667, higher = more signal.
Assay [8] concerns wheat germ agglutinin (Triticum aestivum), Alexa647-labelled. Description: Alexa647-WGA lectin binding to printed small molecules – biochemical, small-molecule microarray, 635/667 nm fluorescence, artefact control for SMM control-protein annotation, profiling panel (AID 1140).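 Also: score merges 667 nm feature emission with signal to noise over triplicate slides.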 Particulars: WGA-A647 binding, 635 nm fluorescence, higher = more signal.
The target in assay [9] is Luciferin 4-monooxygenase (Photinus pyralis) (UniProt P08659). Description: inhibition of purified Photinus pyralis luciferase – biochemical, luminescence, purified enzyme, 2006 set, primary screen (AID 1141).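 Also: cell-free assay with purified firefly luciferase at 100 ng per well in PBS; test concentration not given here.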 The note with it: purified firefly luciferase, SteadyGlo luminescence, 30 min; higher = more signal, called active from +8 up or from −8 down.
Assay [10] relates to Wnt5a (protein binding on small-molecule microarray). Description: small molecules binding Wnt5a protein – biophysical, small-molecule microarray, 635/667 nm fluorescence, primary screen (AID 1142).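 Also: fluorescence read at 667 nm with signal to noise per printed feature.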 The note with it: 635 nm fluorescence, higher = more signal.
Assay [11] can be described thus: ATP-based viability of Huh7 replicon cells – cell-based, CellTiter-Glo luminescence, basal, 48 h, cytotoxicity control for HCV replication inhibitor project, primary screen (AID 1143).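 Also: Huh7 hepatoma cells carrying a hepatitis C replication reporter with no stimulus; test concentration not given here.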 The note with it: higher = more signal, called active from +8 up or from −8 down. In general terms: In antiviral work, replicon cells carry a viral genome segment that copies itself.

A short description of assay [12]: Pseudomonas biofilm growth suppression – PAO1 strain, BacTiter-Glo luminescence, LB-PBS, primary screen (AID 1144). Particulars: P. aeruginosa PAO1 biofilm, 12 h, higher = more signal.
Assay [13] in a line: basal CRE-LacZ reporter activity in PC12 – cell-based, unstimulated, primary screen (AID 1145). Particulars: no forskolin, luminescence, 4.5 h, higher = more signal, called active from +8 up or from −8 down.
Assay [14] is described as follows: forskolin-driven CRE-LacZ activity in PC12 – cell-based, CRE-LacZ reporter, forskolin-stimulated, primary screen (AID 1146).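 Also: PC12 cells with 6xCRE LacZ reporter stimulated by forskolin 10 µM; beta-galactosidase reporter signal reflecting CREB driven transcription.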 Particulars: luminescence, 4.5 h, higher = more signal, called active from +8 up or from −8 down.
Assay [15] concerns the target Streptavidin (Streptomyces avidinii) (UniProt P22629). Description: compounds binding control protein streptavidin – biophysical, small-molecule microarray, 635/667 nm fluorescence, artefact control for SMM compound annotation, primary screen (AID 1147).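 Also: signal reflects streptavidin binding to arrayed compounds as a control protein.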 Particulars: higher = more signal.
A short description of assay [16]: probe aInhba binding on compound microarray – biochemical, small-molecule microarray, 635/667 nm fluorescence, primary screen (AID 1148).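 Also: score merges 667nm spot fluorescence with signal-to-noise for antibody binding to printed compounds.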 The note with it: higher = more signal.
Assay [17] deals with Torsin-1A (Homo sapiens) (UniProt O14656). Description: TOR1A wild-type binding on microarray – cell lysate, small-molecule microarray, lysate, 635/667 nm, primary screen (AID 1149). The note with it: COS7 hTOR1A-WT lysate, 635 nm fluorescence, higher = more signal.
Assay [18] has the same target. Description: torsin A mutant lysate binding on microarrays – cell lysate, small-molecule microarray, COS7 lysate, 635/667 nm fluorescence, primary screen (AID 1150).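 Also: score pools 667 nm emission and signal to noise measuring lysate protein binding.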 The note with it: COS7 hTOR1A mutant lysate, 635 nm fluorescence, higher = more signal.
In assay [19] the test system is Sonic hedgehog protein (Shh). Description: Sonic hedgehog microarray binding compounds – biochemical, small-molecule microarray, 635/667 nm fluorescence, primary screen (AID 1151).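 Also: Shh protein binding to compounds spotted on small-molecule microarray slides; score combines spot fluorescence intensity with signal-to-noise across triplicate slides.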 The note with it: 635 nm fluorescence, higher = more signal.

Active and inactive are the calls of the source. Unless noted, no rule for the calls is given here.

Torsin-1A (Homo sapiens), sequence (O14656 whole entry, looked up): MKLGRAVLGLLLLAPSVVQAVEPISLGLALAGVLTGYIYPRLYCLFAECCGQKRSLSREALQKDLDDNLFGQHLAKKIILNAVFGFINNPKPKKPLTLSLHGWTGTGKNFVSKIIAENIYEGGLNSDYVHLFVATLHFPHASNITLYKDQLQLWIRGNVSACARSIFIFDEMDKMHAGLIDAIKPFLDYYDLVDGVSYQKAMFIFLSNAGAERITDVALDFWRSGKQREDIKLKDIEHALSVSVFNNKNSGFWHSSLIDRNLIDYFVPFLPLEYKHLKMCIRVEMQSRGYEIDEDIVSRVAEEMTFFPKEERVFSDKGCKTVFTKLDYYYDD
Focal adhesion kinase 1 (Homo sapiens), sequence (Q05397 whole entry, looked up): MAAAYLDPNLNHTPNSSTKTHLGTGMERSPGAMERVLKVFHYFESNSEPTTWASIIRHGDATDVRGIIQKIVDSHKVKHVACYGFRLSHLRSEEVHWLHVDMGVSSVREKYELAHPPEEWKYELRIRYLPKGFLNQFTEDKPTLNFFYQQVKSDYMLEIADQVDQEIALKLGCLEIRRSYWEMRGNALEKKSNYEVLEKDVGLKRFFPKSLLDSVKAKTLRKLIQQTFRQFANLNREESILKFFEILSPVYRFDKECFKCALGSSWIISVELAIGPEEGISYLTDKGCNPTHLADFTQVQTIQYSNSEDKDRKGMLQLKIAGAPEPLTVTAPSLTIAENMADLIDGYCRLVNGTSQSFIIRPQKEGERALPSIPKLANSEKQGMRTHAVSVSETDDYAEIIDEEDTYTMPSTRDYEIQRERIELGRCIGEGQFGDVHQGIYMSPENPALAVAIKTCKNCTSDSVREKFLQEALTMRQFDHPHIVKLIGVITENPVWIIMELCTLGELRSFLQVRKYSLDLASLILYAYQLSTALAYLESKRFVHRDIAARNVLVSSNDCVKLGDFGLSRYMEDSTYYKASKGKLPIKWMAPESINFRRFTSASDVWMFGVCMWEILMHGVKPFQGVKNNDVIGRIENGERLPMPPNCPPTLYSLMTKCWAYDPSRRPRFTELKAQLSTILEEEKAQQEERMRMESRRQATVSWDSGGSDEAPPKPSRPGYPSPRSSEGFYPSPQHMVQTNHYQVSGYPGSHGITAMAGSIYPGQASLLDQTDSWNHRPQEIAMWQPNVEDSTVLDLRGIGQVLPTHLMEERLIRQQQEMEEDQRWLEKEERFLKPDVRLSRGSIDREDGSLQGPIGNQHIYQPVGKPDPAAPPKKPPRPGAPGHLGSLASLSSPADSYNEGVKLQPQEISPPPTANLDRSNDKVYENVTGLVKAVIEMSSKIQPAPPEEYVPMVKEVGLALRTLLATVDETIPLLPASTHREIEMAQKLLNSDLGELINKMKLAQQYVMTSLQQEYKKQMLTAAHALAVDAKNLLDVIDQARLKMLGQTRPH
Follistatin (Homo sapiens), sequence (P19883 whole entry, looked up): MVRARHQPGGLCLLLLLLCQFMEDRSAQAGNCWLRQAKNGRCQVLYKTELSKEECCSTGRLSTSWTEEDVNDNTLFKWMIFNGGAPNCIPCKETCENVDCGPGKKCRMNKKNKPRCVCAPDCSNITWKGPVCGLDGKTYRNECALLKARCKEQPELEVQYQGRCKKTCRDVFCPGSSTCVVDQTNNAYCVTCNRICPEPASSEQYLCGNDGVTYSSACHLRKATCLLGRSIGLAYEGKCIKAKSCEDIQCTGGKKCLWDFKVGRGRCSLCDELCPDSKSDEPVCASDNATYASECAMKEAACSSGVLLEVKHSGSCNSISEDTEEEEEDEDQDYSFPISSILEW
Streptavidin (Streptomyces avidinii), sequence (P22629 whole entry, looked up): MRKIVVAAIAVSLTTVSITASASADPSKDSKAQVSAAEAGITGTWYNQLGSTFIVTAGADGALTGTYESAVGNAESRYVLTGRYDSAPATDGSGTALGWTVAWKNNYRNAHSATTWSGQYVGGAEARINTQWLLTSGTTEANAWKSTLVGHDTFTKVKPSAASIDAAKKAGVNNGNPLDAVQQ
Fibroblast growth factor 2 (Homo sapiens), sequence (P09038 whole entry, looked up): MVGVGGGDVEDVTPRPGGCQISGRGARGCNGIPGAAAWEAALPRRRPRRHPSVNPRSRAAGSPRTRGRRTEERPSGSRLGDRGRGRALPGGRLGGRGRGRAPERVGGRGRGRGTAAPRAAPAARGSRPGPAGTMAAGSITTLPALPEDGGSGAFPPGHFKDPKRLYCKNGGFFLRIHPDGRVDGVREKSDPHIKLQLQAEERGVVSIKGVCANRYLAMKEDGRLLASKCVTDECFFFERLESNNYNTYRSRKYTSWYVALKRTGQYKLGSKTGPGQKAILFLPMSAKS
Luciferin 4-monooxygenase (Photinus pyralis), sequence (P08659 whole entry, looked up): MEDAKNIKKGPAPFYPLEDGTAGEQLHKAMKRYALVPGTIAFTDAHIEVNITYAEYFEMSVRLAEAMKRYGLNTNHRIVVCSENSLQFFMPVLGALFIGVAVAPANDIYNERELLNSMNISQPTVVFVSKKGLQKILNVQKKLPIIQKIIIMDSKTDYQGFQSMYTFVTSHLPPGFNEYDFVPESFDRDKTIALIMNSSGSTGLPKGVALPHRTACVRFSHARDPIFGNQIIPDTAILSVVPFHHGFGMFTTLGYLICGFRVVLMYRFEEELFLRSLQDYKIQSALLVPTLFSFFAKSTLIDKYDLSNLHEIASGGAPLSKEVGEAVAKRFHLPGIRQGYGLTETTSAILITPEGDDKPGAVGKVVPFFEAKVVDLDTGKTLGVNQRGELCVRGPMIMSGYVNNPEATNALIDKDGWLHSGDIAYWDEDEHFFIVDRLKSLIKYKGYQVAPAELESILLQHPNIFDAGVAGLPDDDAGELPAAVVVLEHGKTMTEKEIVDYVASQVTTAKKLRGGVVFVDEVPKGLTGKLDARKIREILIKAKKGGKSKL

`C=C(/C(=C/C[C@@H](OC(=O)c1ccncc1)c1ccc(OCCO)cc1)c1cnc2ccccc2c1)C(C)C`: the composite z-score in assay [1] is 1.03; in assay [2], 1.13; in assay [3], -0.616; in assay [4], 0.806; in assay [5], 1.43; in [6], 1.17. Also, the composite z-score amounted to 1.5 in the assay on Lefty1; 0.976 in [8]; 0.73 in assay [10]; 0.283 in assay [15]; 0.0108 in assay [16]; 1.55 with Torsin-1A (Homo sapiens) [17]. Besides, the values for the composite z-score (with Torsin-1A (Homo sapiens) [18]; in [19]) were 0.815 and 2.11, respectively. Also, the z-score in [7] is 0.809; in assay [9] it was -2.06 (inactive); in [11], -8.41 (active); in [12], -0.56 (inactive); in assay [13] it was 6.47 (inactive); in [14] it was -0.209 (inactive).
As to `CC(C)[C@H](NC(=O)OC(C)(C)C)[C@@H](O)CC(=O)OC(C)(C)C`, the composite z-score is -0.105 in assay [1]; -1.47 in assay [2]; -0.563 in [3]; -0.808 in assay [4]; -0.275 in assay [5]; -0.394 in [6]. The composite z-score with Lefty1 was 0.123; in [8] it was -0.339; in assay [10] it was -0.417; in [15] it was -0.14; in [16], -0.152; in the assay with Torsin-1A (Homo sapiens) [17], -0.781. Besides, the values for the composite z-score (with Torsin-1A (Homo sapiens) [18]; in assay [19]) were -0.448 and -0.463, respectively. Moreover, the z-score in assay [7] is -1.25; in [9] it was -0.0331 (inactive); in assay [11] it was -0.49 (inactive); in assay [12] it was -0.896 (inactive); in assay [13] it was 0.293 (inactive); in assay [14] it was 0.337 (inactive).
For the compound `CO[C@@H]1COC(=O)CC=C[C@@H](C)[C@H](OC)COC(=O)[C@H](COCc2ccccc2)NC(=O)CC=C[C@H]1C`, the composite z-score in assay [1] was -1.36; in [2], -2.53; in [3], -0.843; in assay [4], -1.21; in assay [5], 1.43; in assay [6], 0.513. Moreover, the composite z-score in the assay on Lefty1 was 1.12; in [8], -1.13; in [10] it was -0.0092; in assay [15] it was -1.15; in [16], -0.253; in the assay with Torsin-1A (Homo sapiens) [17], 1.35. Moreover, the composite z-score with Torsin-1A (Homo sapiens) [18] amounted to 0.263; in assay [19], 1.5. Besides, the z-score was -0.169 in assay [7]; 0.518 (inactive) in assay [9]; -0.069 (inactive) in [11]; 0.204 (inactive) in assay [12]; 0.0664 (inactive) in assay [13]; -0.707 (inactive) in assay [14].
With `CC(C)=NOCc1ccc(-c2cc(-c3ccccc3)no2)cc1`, the composite z-score in assay [1] worked out at 0.0906; in assay [2], 0.272; in [3] it was 0.0171; in assay [4], 0.108; in assay [5], 0.0806; in assay [6], 0.437. The composite z-score was 0.003 in the assay on Lefty1; -0.477 in assay [8]; 0.102 in assay [10]; 0.06 in assay [15]; -0.23 in [16]; 0.299 with Torsin-1A (Homo sapiens) [17]. Also, the composite z-score with Torsin-1A (Homo sapiens) [18] was -0.223; in assay [19] it was 0.253. In addition, the z-score was -0.405 in assay [7]; 0.534 (inactive) in assay [9]; 0.517 (inactive) in assay [11]; 1.5 (inactive) in [12]; -0.797 (inactive) in assay [13]; 0.275 (inactive) in assay [14].
Take `CC(C)NC(=O)[C@@]1(C)c2ccccc2C(=O)N(Cc2cc(F)cc(C(F)(F)F)c2)[C@H]1c1ccc(CO)cc1`: the composite z-score in assay [1] worked out at 0.886; in [2] it was 0.982; in [3] it was 0.0792; in [4] it was 0.335; in assay [5], 0.677; in assay [6], 1.67. Further, the composite z-score came out at 0.0338 in the assay with Lefty1; 0.512 in assay [8]; 0.646 in assay [10]; 0.0926 in [15]; 0.2 in assay [16]; 0.411 with Torsin-1A (Homo sapiens) [17]. In addition, the composite z-score with Torsin-1A (Homo sapiens) [18] amounted to 0.916; in assay [19], 0.903. Also, the z-score was -0.483 in assay [7]; 0.433 (inactive) in assay [9]; -0.527 (inactive) in [11]; -0.699 (inactive) in assay [12]; 0.648 (inactive) in assay [13]; -0.237 (inactive) in assay [14].
